Integrin act MD: qHTS for Activators of Integrin-Mediated Alleviation for Muscular Dystrophy; alpha7betagal myoblasts, beta-gal FDG fluorescence, 48 h; Potency, µM (titrated, usually from 38.3 µM), inactives show at the highest dose activation, actives largely listed as activators; 350,000 compounds, 0.064% hits; AID 624291, 2012;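 further: potency means the concentration at half of the fitted maximal effect; 100% = response of the positive control SU9516; nearly all actives have a fitted effect of over 60% in size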
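Alpha7betagal+/- myoblasts (passage 13) were plated 16-24 hr, then exposed to compounds (1:260 dilution of DMSO stock) for 48 hours at 37C. After MPER lysis, β-galactosidase reporter activity was read as FDG fluorescence (ex 480/em 540) after 30 minutes.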
ERG-DNA inh: qHTS for Small Molecule Inhibitors of the ERG Ets/DNA interaction | AID 624246, 2012 | Potency, µM (doses to about 76.9 µM), without a hit: at the highest dose FP activity, negative = inhibition, most hits filed as inhibitors | 370,000 compounds, 0.028% hits | fluorescence polarization, His-ERG Ets domain / labelled DNA | Transcriptional regulator ERG (Homo sapiens), P11308; active means well fitted inhibition curve with a large enough effect in the polarisation, with a control signal flat; inconclusive means small, poorly fitted or top-dose-only effect, or effect the other way, or a change in a side signal; inactive means no such curve, though single readings can be large or run the other way; the % refers to the polarisation;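 further: polarization taken with two DNA probes labelled with fluorescein and Texas red; potency means the concentration at half of the fitted maximal effect; % of control where 0% means no effect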
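His-tagged ERG Ets domain (1 uM in the protein solution; 300mM KCl, 50mM Tris-HCl, 1mM EDTA, 1mM DTT, pH 7.5) received compound, then a probe mix of 5 nM fluorescein-DNA and 100nM Texas-615-DNA. Fluorescence polarization was read for both dyes.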
Giardia killer: Small Molecules that selectively kill Giardia lamblia: qHTS | 340,000 compounds, 0.15% hits | activity change, % at 7.66 µM, hits read low | Giardia lamblia trophozoite viability; in the data active means activity change below about -80%; inconclusive means between about -30% and that limit;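 further: parasites exposed to compound for two days anaerobically before the ATP read; on the % scale 0 is the no-effect control and ±100 the full control effect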
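Trophozoite viability was measured as ATP-dependent luminescence, read 15-30 min after reagent addition. Before that, parasites at 100 cells/well were exposed to compounds for 48 h, anaerobically, at 37 deg C.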
VP16 counter: VP16 counterscreen qHTS for inhibitors of ROR gamma transcriptional activity | Drosophila S2 Gal4-VP16 UAS-luciferase, luminescence, 20 h | Potency, µM (series often up to 53.6 µM), without a hit: top-dose activity, negative = inhibition, hits mostly inhibitors | 310,000 compounds, 3.5% hits | AID 2546, 2010;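 further: Gal4-VP16 expression switched on by copper sulfate through the metallothionein promoter; potency means the concentration at half of the fitted maximal effect; on the % scale 0 is the no-effect control and ±100 the full control effect; nearly all actives have a fitted effect of over 50% in size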
RORgamma inh: qHTS for inhibitors of ROR gamma transcriptional activity; Drosophila S2 Gal4-RORgamma UAS-luciferase reporter, 20 h; Potency, µM (series often up to 53.6 µM), inactives show at the highest dose activity change, negative = inhibition, usual class: inhibitors; 310,000 compounds, 5.4% hits; further: potency means the concentration at half of the fitted maximal effect; on the % scale 0 is the no-effect control and ±100 the full control effect; nearly all actives have a fitted effect of over 60% in size
Target sequence (P51450 whole entry, looked up, the tested form may be a part): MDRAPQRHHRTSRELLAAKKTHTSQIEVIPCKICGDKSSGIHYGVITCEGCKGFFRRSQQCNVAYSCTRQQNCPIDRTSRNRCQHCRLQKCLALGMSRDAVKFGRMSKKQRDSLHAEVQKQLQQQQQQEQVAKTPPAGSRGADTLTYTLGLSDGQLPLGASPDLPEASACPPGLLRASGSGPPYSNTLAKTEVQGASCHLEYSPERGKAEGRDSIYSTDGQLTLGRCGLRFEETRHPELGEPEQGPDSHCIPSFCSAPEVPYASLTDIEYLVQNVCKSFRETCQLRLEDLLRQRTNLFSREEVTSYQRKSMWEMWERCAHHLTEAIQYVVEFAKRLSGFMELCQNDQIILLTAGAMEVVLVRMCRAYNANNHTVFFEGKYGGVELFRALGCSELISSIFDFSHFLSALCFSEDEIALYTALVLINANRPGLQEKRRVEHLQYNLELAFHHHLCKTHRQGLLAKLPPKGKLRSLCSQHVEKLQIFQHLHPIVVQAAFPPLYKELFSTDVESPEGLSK
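Read-out: Photinus luciferase luminescence; inhibitors lower reporter signal. Insect Schneider cells with Gal4-ROR gamma fusion under metallothionein promoter, UAS reporter; 700 uM final copper sulfate induction, 20 hr, ambient temperature.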
The depositor's hits bear a star; [ ] = another dose, or the depositor's remark. This excerpt belongs to a sample that is enriched for hits. Unless noted, the call rests on the fitted dose curve; in most records, active means well fitted curve in the direction sought with a large enough effect; inconclusive means small, poorly fitted or top-dose-only effect, or another doubt; inactive means no such curve, though single readings can be large; an effect the other way counts as inactive or inconclusive.

For O=C(C1CCC1)N1CCN(c2ccc(C(F)(F)F)cc2[N+](=O)[O-])CC1 the results were Integrin act MD -7.5%, ERG-DNA inh -7.5%, Giardia killer -3.0, VP16 counter 3.98µM* and RORgamma inh 7.08µM*.
Screening Clc1ncnc2scc(-c3ccc(Br)cc3)c12 returned Integrin act MD -48.4%, ERG-DNA inh -11.4%, Giardia killer inconclusive, VP16 counter inconclusive and RORgamma inh 11.2µM*.
For O=C(/C=C/c1ccccc1Cl)Nc1ccccc1 the results were Integrin act MD 13.1%, ERG-DNA inh 6.6%, Giardia killer -11.0, VP16 counter inconclusive and RORgamma inh 2µM*.
`c1ccc(-c2nc(-c3cccs3)[nH]c2-c2ccccc2)cc1` gave Integrin act MD -18.0%, ERG-DNA inh 5.2%, Giardia killer 5.4, VP16 counter -8.4% and RORgamma inh 10µM*.
`Cc1nc2cc(-c3ccccc3)nn2c(C)c1CCC(=O)N1CCN(c2ccc(F)cc2)CC1` gave ERG-DNA inh 1.1%.
For CCOC(=O)C1CCN(Cc2ccc(O)c3ncccc23)CC1 the results were Integrin act MD -51.4%, ERG-DNA inh -7.4%, Giardia killer -21.7, VP16 counter 5.01µM* and RORgamma inh 2.82µM*.
For CCCc1nnc(NC(=O)Cc2coc3ccc(C(C)C)cc23)s1 the results were ERG-DNA inh -0.8%.
`COC(=O)c1ccc(N=Nc2c(C)[nH]n(-c3ccccc3)c2=O)cc1` gave Integrin act MD inconclusive, ERG-DNA inh -2.3% and Giardia killer -3.8.
Cc1ccc(NC(=S)N2CCCN(Cc3ccc(F)cc3)C2)c(C)c1 was read as Integrin act MD -28.3%, ERG-DNA inh 4.0%, Giardia killer -11.7, VP16 counter inconclusive and RORgamma inh 12.6µM*.
CCc1cc2c(=O)[nH]c(-c3ccccn3)nc2s1 was read as Integrin act MD -64.6%, ERG-DNA inh 26.8%, Giardia killer -7.1, VP16 counter 25.1µM* and RORgamma inh inconclusive.
`COc1ccc(C2CC2C(=O)c2ccccn2)cc1` (stereo not drawn) gave Integrin act MD -0.4%, ERG-DNA inh 2.6%, Giardia killer -6.6, VP16 counter 10.7% and RORgamma inh 20.7%.
CCN1c2ccccc2-c2nc3ccccc3n2C1c1cccs1 (stereo not drawn) was read as Integrin act MD 4.6%, ERG-DNA inh 13.2%, Giardia killer 11.0, VP16 counter inconclusive and RORgamma inh 12.6µM*.
`CC(C)(C)OC(=O)N1CCC(c2c(C(=O)NCCN3CCC(Cc4ccccc4)CC3)cnn2-c2cccc(Cl)c2)CC1` gave ERG-DNA inh 0.4%.
`CCCN1C(=O)c2ccccc2NC1c1ccc(OC)c(COc2ccc([N+](=O)[O-])c(C)c2)c1` (stereo not drawn) gave Giardia killer 1.6.
CCCSc1nnc(Sc2nnnn2-c2ccccc2)s1 was read as Integrin act MD -76.1%[7.66 µM], ERG-DNA inh -5.7%, Giardia killer 3.1, VP16 counter -28.0% and RORgamma inh 1.58µM*.
For COc1ccccc1CCC(=O)Nc1nc2ccccc2[nH]1 the results were Integrin act MD 16.1%, ERG-DNA inh 7.8%, Giardia killer 30.8, VP16 counter inconclusive and RORgamma inh inconclusive.
CCOC(=O)c1sc(N2N=C(C)C(N=Nc3cccc(C)c3)C2=O)nc1C (stereo not drawn) was read as Integrin act MD 13.4%, ERG-DNA inh 7.7%, Giardia killer -17.7, VP16 counter inconclusive and RORgamma inh 11.2µM*.
O=C1/C(=C/c2ccncc2)SC(=S)N1Nc1ccccc1 was read as Integrin act MD -4.7%, ERG-DNA inh inconclusive, Giardia killer 3.9, VP16 counter inconclusive and RORgamma inh inconclusive.
